Legend:
Assay in all cases: log2 ratio of Biotin-Ahx-Ub-VS probe labelling (fragment/DMSO); higher = less target engagement (more negative = stronger competition), active = hit call of the paper (q ≤ 0.05, log2 ratio ≤ -1)
Details in all cases: compound concentration: 200 uM; treatment time: 3 h
[1] = target: USP34 (UniProt Q70CQ2)
Summary of the method: (§1)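 Labelled DUBs from HEK293T lysate were NeutrAvidin-enriched, digested with LysC and trypsin, and run by diaPASEF LC-MS/MS. Before that, each 495 µg sample in Tris/CHAPS/IGEPAL buffer with protease inhibitors was treated in triplicate with fragment at 200 µM or vehicle for 3 h, then with Biotin-Ahx-Ub-VS at 0.5 µM final for 1 h. Values are average log2 ratios of fragment over vehicle by unpaired t-test, based on global-median-normalised Spectronaut label-free quantities from proteins with ≥2 unique peptides.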

[2] = target: T1, USP36 (UniProt Q9P275)
T1 sequence (whole entry): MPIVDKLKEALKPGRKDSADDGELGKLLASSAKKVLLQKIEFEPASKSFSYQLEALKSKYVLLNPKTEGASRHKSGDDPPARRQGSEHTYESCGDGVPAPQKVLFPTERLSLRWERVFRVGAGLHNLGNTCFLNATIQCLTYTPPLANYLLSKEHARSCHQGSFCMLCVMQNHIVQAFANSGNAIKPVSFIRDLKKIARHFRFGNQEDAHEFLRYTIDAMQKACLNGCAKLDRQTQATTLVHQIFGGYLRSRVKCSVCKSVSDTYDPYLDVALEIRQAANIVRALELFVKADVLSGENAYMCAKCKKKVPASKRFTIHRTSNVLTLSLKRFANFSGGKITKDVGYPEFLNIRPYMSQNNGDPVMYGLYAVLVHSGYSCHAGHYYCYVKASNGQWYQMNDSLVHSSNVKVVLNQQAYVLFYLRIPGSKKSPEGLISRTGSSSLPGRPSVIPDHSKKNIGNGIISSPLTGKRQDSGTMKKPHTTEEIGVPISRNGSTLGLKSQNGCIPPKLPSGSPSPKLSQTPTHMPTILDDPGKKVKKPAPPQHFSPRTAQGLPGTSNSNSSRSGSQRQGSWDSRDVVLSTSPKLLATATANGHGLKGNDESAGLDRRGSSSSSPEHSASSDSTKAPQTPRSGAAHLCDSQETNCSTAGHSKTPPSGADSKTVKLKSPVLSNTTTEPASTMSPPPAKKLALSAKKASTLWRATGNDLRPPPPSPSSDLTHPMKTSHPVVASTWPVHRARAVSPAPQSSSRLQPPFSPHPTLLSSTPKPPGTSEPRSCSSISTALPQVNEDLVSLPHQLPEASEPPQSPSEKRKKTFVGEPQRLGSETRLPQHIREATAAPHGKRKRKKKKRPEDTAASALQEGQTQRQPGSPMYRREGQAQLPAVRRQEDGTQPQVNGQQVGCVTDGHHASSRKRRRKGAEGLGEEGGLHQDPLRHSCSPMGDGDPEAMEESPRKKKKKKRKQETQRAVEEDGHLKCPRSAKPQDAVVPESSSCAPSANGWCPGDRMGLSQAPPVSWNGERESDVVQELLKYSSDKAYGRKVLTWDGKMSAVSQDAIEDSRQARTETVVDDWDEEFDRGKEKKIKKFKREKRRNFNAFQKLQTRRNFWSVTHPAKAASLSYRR
Summary of the method: as §1

[3] = target: T2, USP38 (UniProt Q8NB14)
T2 sequence (whole entry): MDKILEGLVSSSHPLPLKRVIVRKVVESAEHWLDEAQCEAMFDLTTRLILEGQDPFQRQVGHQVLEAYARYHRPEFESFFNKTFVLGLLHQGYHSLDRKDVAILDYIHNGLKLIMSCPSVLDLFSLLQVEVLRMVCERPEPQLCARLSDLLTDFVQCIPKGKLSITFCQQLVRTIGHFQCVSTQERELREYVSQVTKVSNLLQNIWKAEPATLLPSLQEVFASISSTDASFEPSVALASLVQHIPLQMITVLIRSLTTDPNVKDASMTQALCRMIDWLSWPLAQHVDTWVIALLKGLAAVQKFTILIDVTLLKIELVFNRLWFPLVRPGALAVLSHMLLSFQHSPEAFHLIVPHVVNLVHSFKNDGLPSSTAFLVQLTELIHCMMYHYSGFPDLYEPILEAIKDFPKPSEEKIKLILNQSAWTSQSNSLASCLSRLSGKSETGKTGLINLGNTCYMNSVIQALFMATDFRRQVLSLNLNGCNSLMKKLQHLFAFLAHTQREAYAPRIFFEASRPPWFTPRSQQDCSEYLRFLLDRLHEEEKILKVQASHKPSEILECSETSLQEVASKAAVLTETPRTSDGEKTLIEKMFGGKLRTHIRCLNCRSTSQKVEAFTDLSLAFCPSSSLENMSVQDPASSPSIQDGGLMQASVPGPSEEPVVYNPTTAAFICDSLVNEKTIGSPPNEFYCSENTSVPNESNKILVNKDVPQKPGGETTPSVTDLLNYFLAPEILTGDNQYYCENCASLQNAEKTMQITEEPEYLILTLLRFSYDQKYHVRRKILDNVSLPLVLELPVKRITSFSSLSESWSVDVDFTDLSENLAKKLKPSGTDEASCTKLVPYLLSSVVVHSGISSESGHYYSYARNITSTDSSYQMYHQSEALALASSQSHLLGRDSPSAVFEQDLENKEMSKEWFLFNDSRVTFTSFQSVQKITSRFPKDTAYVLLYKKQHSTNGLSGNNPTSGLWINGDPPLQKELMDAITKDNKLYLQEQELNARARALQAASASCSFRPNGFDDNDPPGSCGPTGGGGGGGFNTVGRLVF
Summary of the method: as §1

[4] = target: T3, USP39 (UniProt Q53GS9)
T3 sequence (whole entry): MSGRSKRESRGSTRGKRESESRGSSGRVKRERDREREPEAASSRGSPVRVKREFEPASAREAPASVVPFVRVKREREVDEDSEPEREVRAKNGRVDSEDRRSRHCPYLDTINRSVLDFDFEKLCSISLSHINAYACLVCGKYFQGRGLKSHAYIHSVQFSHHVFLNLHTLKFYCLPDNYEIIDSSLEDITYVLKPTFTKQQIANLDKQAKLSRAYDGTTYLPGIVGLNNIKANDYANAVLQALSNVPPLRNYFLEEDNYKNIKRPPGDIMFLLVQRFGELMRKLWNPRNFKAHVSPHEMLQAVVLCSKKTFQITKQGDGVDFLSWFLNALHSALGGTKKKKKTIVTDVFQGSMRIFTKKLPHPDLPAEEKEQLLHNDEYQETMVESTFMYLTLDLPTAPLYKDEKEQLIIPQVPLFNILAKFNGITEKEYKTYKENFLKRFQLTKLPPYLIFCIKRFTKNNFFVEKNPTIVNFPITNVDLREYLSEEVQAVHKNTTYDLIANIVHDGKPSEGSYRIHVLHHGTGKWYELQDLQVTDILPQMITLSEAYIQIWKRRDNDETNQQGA
Summary of the method: as §1

[5] = target: T4, USP4 (UniProt Q13107)
T4 sequence (whole entry): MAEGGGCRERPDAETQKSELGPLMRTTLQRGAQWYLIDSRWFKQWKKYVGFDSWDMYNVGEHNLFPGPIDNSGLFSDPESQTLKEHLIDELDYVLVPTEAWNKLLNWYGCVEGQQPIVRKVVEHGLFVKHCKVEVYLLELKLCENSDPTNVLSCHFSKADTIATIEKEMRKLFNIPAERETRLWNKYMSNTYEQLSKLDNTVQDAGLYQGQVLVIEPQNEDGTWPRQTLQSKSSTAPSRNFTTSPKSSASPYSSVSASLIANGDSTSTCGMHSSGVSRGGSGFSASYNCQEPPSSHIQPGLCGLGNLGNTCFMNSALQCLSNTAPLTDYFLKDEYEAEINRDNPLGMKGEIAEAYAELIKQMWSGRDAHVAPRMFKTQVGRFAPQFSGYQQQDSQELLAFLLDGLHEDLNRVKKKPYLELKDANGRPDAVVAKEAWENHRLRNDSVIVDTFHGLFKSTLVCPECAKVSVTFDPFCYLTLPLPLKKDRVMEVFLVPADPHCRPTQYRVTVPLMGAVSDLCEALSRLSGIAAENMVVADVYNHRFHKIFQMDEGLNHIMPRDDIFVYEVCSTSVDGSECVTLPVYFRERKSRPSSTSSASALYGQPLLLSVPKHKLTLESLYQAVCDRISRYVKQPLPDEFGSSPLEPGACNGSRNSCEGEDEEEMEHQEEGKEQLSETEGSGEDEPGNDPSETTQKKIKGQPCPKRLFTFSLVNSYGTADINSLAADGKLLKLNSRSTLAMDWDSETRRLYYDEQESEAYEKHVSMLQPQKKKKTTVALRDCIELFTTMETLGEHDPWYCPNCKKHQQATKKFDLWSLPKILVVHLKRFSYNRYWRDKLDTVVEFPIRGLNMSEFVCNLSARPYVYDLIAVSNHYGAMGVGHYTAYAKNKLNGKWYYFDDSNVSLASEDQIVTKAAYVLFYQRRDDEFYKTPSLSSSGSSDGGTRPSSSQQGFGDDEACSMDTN
Summary of the method: as §1

Measured: log2 ratio of Biotin-Ahx-Ub-VS probe labelling

Chain of USP34 (Q70CQ2 whole entry, the tested form may be a part): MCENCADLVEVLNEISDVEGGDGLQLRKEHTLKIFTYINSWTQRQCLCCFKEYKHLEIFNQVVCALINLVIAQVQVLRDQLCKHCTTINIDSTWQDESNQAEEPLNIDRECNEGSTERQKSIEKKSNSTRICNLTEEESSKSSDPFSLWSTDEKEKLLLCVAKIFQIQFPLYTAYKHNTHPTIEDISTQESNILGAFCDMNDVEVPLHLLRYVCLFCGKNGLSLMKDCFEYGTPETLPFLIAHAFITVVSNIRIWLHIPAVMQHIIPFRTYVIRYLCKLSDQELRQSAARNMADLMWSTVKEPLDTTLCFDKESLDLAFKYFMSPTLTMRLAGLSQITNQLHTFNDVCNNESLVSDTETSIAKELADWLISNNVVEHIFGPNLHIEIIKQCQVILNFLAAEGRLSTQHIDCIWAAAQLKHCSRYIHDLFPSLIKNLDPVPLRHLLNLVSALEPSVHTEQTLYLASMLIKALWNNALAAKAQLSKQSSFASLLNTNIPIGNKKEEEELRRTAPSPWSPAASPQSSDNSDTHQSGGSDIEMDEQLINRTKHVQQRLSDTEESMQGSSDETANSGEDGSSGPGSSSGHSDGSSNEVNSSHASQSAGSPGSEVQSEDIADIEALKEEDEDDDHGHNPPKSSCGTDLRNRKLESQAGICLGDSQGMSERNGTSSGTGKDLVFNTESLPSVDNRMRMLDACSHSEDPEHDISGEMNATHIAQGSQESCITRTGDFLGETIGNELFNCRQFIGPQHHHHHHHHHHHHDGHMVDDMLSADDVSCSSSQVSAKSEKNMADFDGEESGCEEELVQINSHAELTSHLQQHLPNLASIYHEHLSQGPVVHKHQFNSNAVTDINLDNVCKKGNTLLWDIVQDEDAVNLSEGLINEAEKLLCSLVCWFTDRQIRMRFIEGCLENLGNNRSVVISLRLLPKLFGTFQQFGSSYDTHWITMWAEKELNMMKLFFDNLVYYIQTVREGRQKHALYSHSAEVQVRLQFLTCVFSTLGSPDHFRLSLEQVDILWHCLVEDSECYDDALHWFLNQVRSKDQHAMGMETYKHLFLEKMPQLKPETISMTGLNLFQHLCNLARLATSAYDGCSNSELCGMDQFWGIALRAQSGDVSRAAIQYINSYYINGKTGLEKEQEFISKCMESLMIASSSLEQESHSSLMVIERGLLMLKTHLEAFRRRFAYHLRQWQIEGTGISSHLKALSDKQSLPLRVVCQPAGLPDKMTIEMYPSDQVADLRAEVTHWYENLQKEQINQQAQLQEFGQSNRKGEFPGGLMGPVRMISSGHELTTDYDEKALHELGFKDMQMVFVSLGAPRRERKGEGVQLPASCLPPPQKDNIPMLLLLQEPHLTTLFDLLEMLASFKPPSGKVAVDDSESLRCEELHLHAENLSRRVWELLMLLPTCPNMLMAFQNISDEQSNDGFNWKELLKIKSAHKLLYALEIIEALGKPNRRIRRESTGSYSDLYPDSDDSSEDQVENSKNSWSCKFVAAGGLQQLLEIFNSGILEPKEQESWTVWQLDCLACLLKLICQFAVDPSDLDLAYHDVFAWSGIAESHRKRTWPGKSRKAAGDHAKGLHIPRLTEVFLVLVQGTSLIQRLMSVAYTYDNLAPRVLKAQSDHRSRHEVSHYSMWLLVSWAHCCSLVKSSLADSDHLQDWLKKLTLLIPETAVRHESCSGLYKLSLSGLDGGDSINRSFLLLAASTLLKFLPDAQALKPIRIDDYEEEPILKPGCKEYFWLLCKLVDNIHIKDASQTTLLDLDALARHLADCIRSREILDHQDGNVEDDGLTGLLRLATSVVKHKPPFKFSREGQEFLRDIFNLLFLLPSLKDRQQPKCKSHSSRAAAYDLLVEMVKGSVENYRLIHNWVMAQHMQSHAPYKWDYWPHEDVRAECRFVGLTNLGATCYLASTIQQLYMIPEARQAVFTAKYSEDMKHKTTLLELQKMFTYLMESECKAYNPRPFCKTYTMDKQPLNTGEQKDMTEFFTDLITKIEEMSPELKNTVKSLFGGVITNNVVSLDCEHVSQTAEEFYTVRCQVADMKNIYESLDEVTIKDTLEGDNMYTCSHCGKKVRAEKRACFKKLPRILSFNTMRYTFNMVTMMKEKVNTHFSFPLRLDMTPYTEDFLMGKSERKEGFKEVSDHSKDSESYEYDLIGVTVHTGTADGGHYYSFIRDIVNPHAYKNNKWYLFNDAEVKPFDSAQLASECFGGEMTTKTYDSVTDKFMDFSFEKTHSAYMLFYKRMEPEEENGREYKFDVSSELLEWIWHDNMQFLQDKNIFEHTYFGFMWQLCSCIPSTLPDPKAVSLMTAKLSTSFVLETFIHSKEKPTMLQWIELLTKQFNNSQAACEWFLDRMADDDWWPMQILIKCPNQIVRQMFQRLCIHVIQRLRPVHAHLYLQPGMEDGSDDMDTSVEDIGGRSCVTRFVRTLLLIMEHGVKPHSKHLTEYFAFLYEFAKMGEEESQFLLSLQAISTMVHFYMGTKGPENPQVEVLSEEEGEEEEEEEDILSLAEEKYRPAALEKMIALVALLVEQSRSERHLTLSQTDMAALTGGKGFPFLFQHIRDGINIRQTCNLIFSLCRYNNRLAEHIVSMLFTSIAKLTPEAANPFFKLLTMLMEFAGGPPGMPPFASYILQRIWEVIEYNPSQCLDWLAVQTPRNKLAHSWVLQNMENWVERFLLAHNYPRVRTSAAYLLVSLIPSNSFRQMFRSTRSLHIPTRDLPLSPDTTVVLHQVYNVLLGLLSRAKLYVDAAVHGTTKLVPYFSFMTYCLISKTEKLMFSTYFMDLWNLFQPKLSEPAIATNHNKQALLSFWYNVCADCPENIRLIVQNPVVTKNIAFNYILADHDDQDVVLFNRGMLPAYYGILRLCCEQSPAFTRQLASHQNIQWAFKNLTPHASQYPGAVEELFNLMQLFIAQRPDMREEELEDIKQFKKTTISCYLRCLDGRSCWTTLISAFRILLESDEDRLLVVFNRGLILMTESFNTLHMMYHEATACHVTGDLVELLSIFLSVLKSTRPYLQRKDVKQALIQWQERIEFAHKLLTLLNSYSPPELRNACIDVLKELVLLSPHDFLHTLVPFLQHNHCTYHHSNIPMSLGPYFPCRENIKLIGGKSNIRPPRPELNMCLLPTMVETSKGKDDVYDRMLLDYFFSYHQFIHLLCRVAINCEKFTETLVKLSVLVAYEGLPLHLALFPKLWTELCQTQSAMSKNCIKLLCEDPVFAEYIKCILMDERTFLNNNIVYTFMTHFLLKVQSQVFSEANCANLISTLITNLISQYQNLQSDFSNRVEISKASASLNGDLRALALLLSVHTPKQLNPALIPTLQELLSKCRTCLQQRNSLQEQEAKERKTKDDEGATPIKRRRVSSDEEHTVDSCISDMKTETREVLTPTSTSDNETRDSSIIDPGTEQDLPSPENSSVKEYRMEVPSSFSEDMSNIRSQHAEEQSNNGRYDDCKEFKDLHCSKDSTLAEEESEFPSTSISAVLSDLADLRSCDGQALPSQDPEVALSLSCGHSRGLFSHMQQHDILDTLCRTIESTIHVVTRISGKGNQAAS

Cl.O=C(CCl)N1CCn2ncc(O)c2C1
inactive: [1] -0.237 | [2] -0.037 | [3] -0.188 | [4] 0.194 | [5] -0.298
